# From PubChem BioAssay (NCI)
# About 79,000 compounds went through this panel and 15% of them were active in at least one assay; those are over-represented in the sample as a whole. Unmarked numbers belong to inactive results. Cut-off read from the data, not from the text of the source: active = growth inhibition above about 70%; inactive = the rest.
# Assay: NCI Yeast Anticancer Drug Screen. Data for the bub3 strain (AID 167)
# Settings: S. cerevisiae bub3 mutant strain, at 50.0 µM, stronger effect = higher value
# How it was run: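 Whole-cell yeast assay. The mutant strain was incubated with compounds, and growth inhibition was determined by comparison with vehicle-treated cells.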
row,SMILES,growth inhibition [%]
1,CCC(CC)C(=O)OCCCC1CCCO1 (stereo unspecified),-3.95
2,CCCCCCCCCCCCCC(=O)N(CCCCCCCCC)CC(O)C(O)C(OC1OC(CO)C(O)C(O)C1O)C(O)CO (stereo unspecified),-49.1
3,NC(=O)c1nnsc1N/N=C/c1ccc([N+](=O)[O-])cc1,-20.1
4,C=C1C(=O)O[C@@H]2/C=C(/C)[C@@H](OC(C)=O)C[C@@H](O)/C(C)=C\[C@@H](OC(=O)[C@]3(C)O[C@@H]3C)[C@@H]12,13.4
5,COc1ccc2c(c1)C1(C)CCC(=O)C(C)=C1CC2 (stereo unspecified),14.8
6,O=C(COC(=O)c1cccc([N+](=O)[O-])c1)c1ccc(Br)cc1,7.3
7,COc1cccc(CN2CCCN(Cc3cccc(OC)c3O)C2c2ccccc2)c1O,0.9
8,CCCN(CCN(CC)CC)C(=O)N(CC)CC,6.35
9,O=[N+]([O-])c1ccc(-c2ccccc2CO)cc1,-6.95
10,O=c1c2ccccc2nc(-c2ccc(Br)cc2)n1NC1OC(CO)C(O)C(O)C1O (stereo unspecified),-9.15
11,O=C(O)c1cccc(CO)c1O,6.75
12,CN(C)c1ccc(N=C(C#CC#Cc2ccccc2)c2ccccc2)cc1,-19.4
13,CCCCOC(=O)CCCCCCCCC(=O)OCCCC,0.2
14,COc1c(Cl)c(Cl)c2ncc(Cl)cc2c1Cl,14.8
15,CCOC(=O)COc1ccc(Cl)cc1CCl,21.9
16,Cc1ccc(NC(=O)Nc2cccc(C(F)(F)F)c2)cc1NC(=O)Nc1cccc(C(F)(F)F)c1,-6.6
